# From PubChem BioAssay (NCATS)
# Inconclusive results are not listed. A call without a number means that no potency is given here. A number with no mark means an inactive call. Activity calls are given as the source filed them. Calls follow the shape of the dose curve; as a rule, active = well fitted inhibition curve with a large enough effect; inconclusive = small, poorly fitted or top-dose-only effect; inactive = no such curve, though single readings can be large or run the other way.
# Assay: Primary qHTS for inhibitors of nuclear receptor binding SET domain protein 2 (NSD2) in an RCH-ACV wild type WT cells (2C) (AID 1645877); also: nearly all actives have a fitted effect of over 70% in size
# Details: RCH-ACV (leukaemia line) NSD2 WT (2C) viability, CellTiter-Glo, 72 h; series mostly up to 44.9 µM
# Potency is read from the fitted curve at half-maximal effect.
Compound,Potency,"activity change, negative = cell killing",outcome
C=C1OC2CC(C(=O)O)C=CC2NC1=O (centres undefined),inactive,–,–
CC1(C)CCCC2(C)C(C(=O)O)=CCC12 (centres undefined),inactive,–,–
COc1cc(/C=C/C=O)cc(OC)c1O[C@@H]1O[C@H](CO)[C@@H](O)[C@H](O)[C@H]1O,inactive,–,–
COC(=O)C[C@H]1C(C)(C)[C@H](OC(=O)C(C)C)[C@@]2(O)C(=O)[C@]1(C)C1CC[C@]3(C)C(CC(=O)O[C@H]3c3ccoc3)[C@]13O[C@@H]32 (some centres undefined),inactive,–,–
CC1(C)CC[C@]2(C(=O)O)CC[C@]3(C)C(=CCC4[C@@]5(C)C[C@@H](O)[C@H](O)C(C)(C)C5CC[C@]43C)C2C1 (some centres undefined),inactive,–,–
CC1=CC(=O)CC(C)(C)[C@H]1/C=C/C(CO)O[C@@H]1O[C@H](CO)[C@@H](O)[C@H](O)[C@H]1O (some centres undefined),inactive,–,–
Cc1c(NC(=O)c2cc(C(N)=O)nc3cc(F)ccc23)c(C(F)(F)F)nn1Cc1ccc(C#N)cc1,inactive,–,–
CN(C)c1ccc2c(c1)OC(N)=C(C#N)C2c1cccc(C(F)(F)F)c1 (centres undefined),916 nM (active),–,–
C[C@@H]1O[C@@H](O[C@H]2[C@H](O[C@H]3[C@H](O)[C@@H](C(=O)O)O[C@@H](O[C@H]4CC[C@@]5(C)C(CC[C@]6(C)C5CC[C@]57OC[C@@]8(CCC(C)(C)CC85)[C@H](O)C[C@]76C)C4(C)C)[C@@H]3O[C@@H]3O[C@H](CO)[C@@H](O[C@@H]4OC[C@@H](O)[C@H](O)[C@H]4O)[C@H](O)[C@H]3O)O[C@H](CO)[C@H](O)[C@@H]2O)[C@H](O)[C@H](O)[C@H]1O (some centres undefined),–,-1.94% [at 9.23 µM],–
C=C(C)C(=O)O[C@H]1CC2=CC(C/C(C)=C\[C@H]3OC(=O)C(=C)[C@H]13)OC2=O (some centres undefined),3580 nM (active),–,–
CC(=O)c1c(O)cc(O[C@@H]2O[C@H](CO)[C@@H](O)[C@H](O)[C@H]2O)cc1O,inactive,–,–
CC(C)(C)c1ccc(S(=O)(=O)Nc2ccc(Cl)cc2C(=O)c2cc[n+]([O-])cc2)cc1,inactive,–,–
O=C1C=CC2OC(c3ccccc3)C(O)C2O1 (centres undefined),4590 nM (active),–,–
CC1CC2OC3(OC2C(C)(C)O)C1C1(C)CCC24CC25CCC(O[C@@H]2OC[C@@H](O)[C@H](O)[C@H]2O)C(C)(C)C5CC=C4C1(C)C3O (some centres undefined),inactive,–,–
CC1OC(OC2CCC3(C)C(CCC4(C)C3CC=C3C5CC(C)(C)CCC5(C(=O)OC5OC(CO)C(O)C(O)C5O)CCC34C(=O)O)C2(C)C)C(O)C(O)C1O (centres undefined),inactive,–,–
C[C@@]12C[C@]3(O)O[C@H](O1)[C@]1(COC(=O)c4ccccc4)[C@H]3C[C@@]12O[C@@H]1O[C@H](CO)[C@@H](O)[C@H](O)[C@H]1O,inactive,–,–
C=C(C(=O)OC)C1C(O)CC2(C)C(=O)CCC(O)(CO)C2C1O (centres undefined),inactive,–,–
Cc1ccc(C(=O)N(CCCN)C(c2nc3cc(Cl)ccc3c(=O)n2Cc2ccccc2)C(C)C)cc1 (centres undefined),7.3 nM (active),–,–
CC(=O)OC1C(c2ccccc2)CCC(c2ccccc2)C1OC(C)=O (centres undefined),inactive,–,–
COC(=O)C[C@H]1C(C)(C)[C@H](OC(C)=O)C2CC3=C4CC(=O)O[C@@H](c5ccoc5)[C@]4(C)CCC3[C@@]1(C)C2=O (some centres undefined),inactive,–,–
C/C=C(\C)C(=O)O[C@@H]1CC2[C@@H](CC=C3C[C@@H](O[C@H]4C[C@H](OC)[C@H](O[C@H]5C[C@H](OC)[C@H](O[C@@H]6O[C@H](C)[C@@H](O[C@H]7C[C@H](OC)[C@H](O[C@@H]8O[C@H](CO)[C@@H](O)[C@H](O)[C@H]8O)[C@@H](C)O7)[C@H](OC)[C@H]6O)[C@@H](C)O5)[C@@H](C)O4)CC[C@@]32C)[C@@]2(O)CC[C@H](C(C)=O)[C@@]12C (some centres undefined),–,-12.6% [at 9.23 µM],–
C=C(C)C1CCC2(C(=O)O[C@@H]3O[C@H](CO[C@@H]4O[C@H](CO)[C@@H](O)[C@H](O)[C@H]4O)[C@@H](O)[C@H](O[C@@H]4O[C@@H](C)[C@H](O)[C@@H](O)[C@H]4O)[C@H]3O)CCC3(C(=O)O)C(CCC4C5(C)CCC(O)C(C)(C)C5CCC43C)C12 (some centres undefined),–,–,inactive [at 9.23 µM]
CC(=O)N[C@H]1[C@H](O[C@H]2CC[C@@]3(C)C(CC[C@]4(C)C3CC=C3[C@@H]5CC(C)(C)CC[C@]5(C(=O)OC5OCC(O)C(O)C5O)CC[C@]34C)C2(C)C)O[C@H](COC2OC(C)C(O)C(OC3OC(C)C(O)C(O)C3O)C2O)[C@@H](O)[C@@H]1O (some centres undefined),–,1.82% [at 9.23 µM],–
CC(C)CCC[C@@H](C)[C@H]1CC[C@H]2[C@@H]3CC(=O)[C@H]4C[C@@H](O)CC[C@]4(C)[C@H]3CC[C@]12C,inactive,–,–
